The target in assay [1] is Tyrosine-protein kinase SYK (Homo sapiens) (UniProt P43405). To be noted: at 10 µM.
The target in assay [2] is T1, Mitogen-activated protein kinase kinase kinase 7 (Homo sapiens) (UniProt O43318).
T1 sequence (whole entry): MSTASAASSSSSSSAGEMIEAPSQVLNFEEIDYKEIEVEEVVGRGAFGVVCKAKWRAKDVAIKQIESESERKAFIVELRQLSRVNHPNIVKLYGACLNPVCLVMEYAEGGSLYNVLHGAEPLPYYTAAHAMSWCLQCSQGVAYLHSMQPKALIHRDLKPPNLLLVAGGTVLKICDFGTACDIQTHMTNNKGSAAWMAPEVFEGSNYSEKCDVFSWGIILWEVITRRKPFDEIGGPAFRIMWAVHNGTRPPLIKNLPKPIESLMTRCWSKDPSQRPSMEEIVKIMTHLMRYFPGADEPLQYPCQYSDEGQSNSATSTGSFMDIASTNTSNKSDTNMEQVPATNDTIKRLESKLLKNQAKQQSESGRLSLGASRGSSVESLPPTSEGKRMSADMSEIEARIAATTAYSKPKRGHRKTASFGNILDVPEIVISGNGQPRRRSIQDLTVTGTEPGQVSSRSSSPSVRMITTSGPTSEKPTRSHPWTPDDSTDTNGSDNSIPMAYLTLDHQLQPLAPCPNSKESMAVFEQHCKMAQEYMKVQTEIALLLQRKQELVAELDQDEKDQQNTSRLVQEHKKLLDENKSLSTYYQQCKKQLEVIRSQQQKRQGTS
Particulars: at 1 µM.

Assay [3] addresses T1, Mitogen-activated protein kinase kinase kinase 7 (Homo sapiens). To be noted: at 10 µM.
Assay [4] deals with T2, Serine/threonine-protein kinase TAO1 (Homo sapiens) (UniProt Q7L7X3).
T2 sequence (whole entry): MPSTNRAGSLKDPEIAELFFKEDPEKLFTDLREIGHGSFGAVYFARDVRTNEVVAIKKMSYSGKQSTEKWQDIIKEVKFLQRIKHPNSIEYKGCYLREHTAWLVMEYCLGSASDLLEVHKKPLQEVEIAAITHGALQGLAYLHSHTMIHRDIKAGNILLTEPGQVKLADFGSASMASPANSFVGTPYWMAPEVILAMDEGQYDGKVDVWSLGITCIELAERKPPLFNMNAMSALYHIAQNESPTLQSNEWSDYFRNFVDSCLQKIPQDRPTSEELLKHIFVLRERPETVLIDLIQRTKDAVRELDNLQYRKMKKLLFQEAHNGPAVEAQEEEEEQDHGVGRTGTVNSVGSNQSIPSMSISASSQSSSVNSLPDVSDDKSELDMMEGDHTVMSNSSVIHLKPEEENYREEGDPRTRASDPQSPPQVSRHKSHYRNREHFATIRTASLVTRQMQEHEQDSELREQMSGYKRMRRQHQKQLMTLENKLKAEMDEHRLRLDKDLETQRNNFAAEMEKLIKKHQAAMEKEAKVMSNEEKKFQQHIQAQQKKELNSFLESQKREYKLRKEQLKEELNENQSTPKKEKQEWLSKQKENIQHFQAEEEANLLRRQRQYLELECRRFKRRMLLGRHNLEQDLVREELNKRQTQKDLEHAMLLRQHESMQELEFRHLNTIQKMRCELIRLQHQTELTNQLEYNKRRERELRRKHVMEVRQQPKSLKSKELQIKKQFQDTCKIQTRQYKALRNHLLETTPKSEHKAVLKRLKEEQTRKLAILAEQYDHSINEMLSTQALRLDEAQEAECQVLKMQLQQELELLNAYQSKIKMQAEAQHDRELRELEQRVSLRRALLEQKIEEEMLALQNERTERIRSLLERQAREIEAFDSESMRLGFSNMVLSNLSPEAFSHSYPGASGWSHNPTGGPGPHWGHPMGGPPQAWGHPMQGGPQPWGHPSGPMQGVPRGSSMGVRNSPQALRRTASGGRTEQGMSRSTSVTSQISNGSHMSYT
To be noted: at 1 µM.

The target of assay [5] is T2, Serine/threonine-protein kinase TAO1 (Homo sapiens). Particulars: at 10 µM.
Assay [6] addresses T3, Serine/threonine-protein kinase TAO2 (Homo sapiens) (UniProt Q9UL54).
T3 sequence (whole entry): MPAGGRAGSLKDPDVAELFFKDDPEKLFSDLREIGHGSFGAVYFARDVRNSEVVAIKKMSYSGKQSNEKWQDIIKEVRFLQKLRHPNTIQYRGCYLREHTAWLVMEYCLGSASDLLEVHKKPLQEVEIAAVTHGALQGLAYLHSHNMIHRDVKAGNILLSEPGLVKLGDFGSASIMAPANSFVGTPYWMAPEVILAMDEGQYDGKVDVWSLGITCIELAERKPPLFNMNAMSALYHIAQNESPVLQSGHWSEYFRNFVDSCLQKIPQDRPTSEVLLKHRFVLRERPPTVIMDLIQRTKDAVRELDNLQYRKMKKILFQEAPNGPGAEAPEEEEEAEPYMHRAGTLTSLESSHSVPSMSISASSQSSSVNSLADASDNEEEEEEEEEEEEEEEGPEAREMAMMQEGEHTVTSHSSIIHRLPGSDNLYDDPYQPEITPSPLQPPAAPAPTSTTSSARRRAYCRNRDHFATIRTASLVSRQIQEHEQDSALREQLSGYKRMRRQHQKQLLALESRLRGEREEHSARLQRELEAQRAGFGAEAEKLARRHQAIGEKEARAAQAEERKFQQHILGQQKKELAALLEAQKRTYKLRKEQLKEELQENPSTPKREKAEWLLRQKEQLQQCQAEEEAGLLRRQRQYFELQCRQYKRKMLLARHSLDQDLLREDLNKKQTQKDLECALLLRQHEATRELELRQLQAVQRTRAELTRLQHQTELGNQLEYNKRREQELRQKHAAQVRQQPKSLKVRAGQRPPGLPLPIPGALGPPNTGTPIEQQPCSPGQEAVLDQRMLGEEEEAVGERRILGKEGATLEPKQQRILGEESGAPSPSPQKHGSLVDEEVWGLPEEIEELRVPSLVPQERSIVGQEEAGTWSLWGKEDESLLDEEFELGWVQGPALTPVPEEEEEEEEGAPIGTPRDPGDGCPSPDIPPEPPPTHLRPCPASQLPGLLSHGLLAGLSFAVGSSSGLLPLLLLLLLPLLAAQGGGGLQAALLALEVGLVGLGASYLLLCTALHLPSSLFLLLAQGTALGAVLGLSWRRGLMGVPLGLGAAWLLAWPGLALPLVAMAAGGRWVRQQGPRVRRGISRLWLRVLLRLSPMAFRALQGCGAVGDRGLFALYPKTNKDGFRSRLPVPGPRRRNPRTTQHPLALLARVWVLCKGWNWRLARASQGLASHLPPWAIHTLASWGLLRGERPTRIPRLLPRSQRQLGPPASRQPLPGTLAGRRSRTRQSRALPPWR
To be noted: at 1 µM.

The target in assay [7] is T3, Serine/threonine-protein kinase TAO2 (Homo sapiens). To be noted: at 10 µM.
Assay [8] has as its target T4, Serine/threonine-protein kinase TAO3 (Homo sapiens) (UniProt Q9H2K8).
T4 sequence (whole entry): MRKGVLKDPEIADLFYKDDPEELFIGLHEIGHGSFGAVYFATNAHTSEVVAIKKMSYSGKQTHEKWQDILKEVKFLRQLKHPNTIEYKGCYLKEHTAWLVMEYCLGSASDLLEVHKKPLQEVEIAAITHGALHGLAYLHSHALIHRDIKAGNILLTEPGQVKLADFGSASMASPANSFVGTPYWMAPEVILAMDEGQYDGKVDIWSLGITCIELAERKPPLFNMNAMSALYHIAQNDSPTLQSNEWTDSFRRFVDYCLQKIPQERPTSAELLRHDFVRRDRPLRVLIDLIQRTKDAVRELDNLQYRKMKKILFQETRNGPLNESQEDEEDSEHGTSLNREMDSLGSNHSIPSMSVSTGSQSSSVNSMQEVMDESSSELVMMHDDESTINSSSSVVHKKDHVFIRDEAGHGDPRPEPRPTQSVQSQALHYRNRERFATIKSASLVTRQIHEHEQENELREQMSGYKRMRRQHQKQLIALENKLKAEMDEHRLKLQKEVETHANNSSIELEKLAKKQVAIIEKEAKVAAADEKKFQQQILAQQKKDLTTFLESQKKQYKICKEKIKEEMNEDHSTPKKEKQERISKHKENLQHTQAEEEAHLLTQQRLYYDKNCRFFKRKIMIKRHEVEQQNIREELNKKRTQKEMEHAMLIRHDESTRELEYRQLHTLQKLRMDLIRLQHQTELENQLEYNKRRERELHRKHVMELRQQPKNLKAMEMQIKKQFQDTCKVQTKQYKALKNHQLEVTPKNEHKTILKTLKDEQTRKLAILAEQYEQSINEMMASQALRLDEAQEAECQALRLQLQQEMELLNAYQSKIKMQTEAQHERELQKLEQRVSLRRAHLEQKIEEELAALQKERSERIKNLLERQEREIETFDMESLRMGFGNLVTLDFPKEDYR
Particulars: at 1 µM.

In assay [9] the target is T4, Serine/threonine-protein kinase TAO3 (Homo sapiens). Particulars: at 10 µM.
Assay [10] addresses T5, Serine/threonine-protein kinase TBK1 (Homo sapiens) (UniProt Q9UHD2).
T5 sequence (whole entry): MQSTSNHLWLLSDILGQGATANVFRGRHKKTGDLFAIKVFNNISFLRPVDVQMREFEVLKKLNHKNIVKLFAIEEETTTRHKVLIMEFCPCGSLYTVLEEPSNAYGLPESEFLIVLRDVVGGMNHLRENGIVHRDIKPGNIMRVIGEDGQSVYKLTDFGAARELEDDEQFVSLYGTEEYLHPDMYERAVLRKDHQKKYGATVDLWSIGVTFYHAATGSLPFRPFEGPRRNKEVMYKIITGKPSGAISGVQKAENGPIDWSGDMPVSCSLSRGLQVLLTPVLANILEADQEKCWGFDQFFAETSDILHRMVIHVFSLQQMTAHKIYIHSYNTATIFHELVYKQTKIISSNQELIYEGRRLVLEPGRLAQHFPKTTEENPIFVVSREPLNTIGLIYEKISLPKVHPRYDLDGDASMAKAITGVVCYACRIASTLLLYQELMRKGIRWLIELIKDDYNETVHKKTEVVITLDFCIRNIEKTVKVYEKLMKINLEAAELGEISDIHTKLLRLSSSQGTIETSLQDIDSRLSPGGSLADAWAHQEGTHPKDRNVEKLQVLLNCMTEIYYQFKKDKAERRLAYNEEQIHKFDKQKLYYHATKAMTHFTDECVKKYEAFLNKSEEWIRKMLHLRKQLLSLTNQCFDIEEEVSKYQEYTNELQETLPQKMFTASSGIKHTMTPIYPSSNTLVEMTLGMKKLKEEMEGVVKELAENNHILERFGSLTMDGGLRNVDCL
Particulars: at 1 µM.

On to `O=c1cc(-c2cccc3c2Sc2ccccc2S3)oc(N2CCOCC2)c1`, for which the residual activity in [1] worked out at 90%; in assay [2], 101%; in assay [3], 89%; in assay [4] it was 107%; in [5], 80%; in [6], 93%. Moreover, the residual activity in assay [7] was 90%; in [8] it was 94%; in assay [9], 82%; in assay [10], 99%.

These data come from ChEMBL document CHEMBL2218924, “A broad activity screen in support of a chemogenomic map for kinase signalling research and drug discovery” (Biochem J, 2013).
